Screening results (PubChem)
Most compounds without a hit are left out; they make up all but 3.2% or so of the library.
rCAG RNA binder = binders of r(CAG) RNA repeats, primary screen, biochemical, fluorescence | AID 651821, 2012 | inhibition, % at 3 µM | 1.3% of 370,000 active | r(CAG) RNA repeat, TO-PRO-1 dye displacement fluorescence;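 active = inhibition above the plate cutoff, the mean of all test compounds on that plate plus 3 SD, cut at about 35% in these data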;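 also: 0% = DMSO alone and 100% = 100 µM mitoxantrone as full dye displacement; higher means more dye released from RNA so lower well fluorescence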
sPLA2-III inh = human group III sPLA2 inhibitors, primary screen, biochemical, QFRET, BODIPY PC-A2 liposome substrate. Group 3 secretory phospholipase A2 (Homo sapiens), Q9NZ20. QFRET BODIPY PC-A2 liposome hydrolysis, fluorescence. inhibition, % at 12.2 µM. 0.56% of 370,000 active;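 active = inhibition above mean plus 3 SD of compounds lying within the high and low control bounds, cut at about 19% in these data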;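 also: 0% = median of test compound wells and 100% = no enzyme DMSO wells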
Target sequence (Q9NZ20 whole entry, looked up): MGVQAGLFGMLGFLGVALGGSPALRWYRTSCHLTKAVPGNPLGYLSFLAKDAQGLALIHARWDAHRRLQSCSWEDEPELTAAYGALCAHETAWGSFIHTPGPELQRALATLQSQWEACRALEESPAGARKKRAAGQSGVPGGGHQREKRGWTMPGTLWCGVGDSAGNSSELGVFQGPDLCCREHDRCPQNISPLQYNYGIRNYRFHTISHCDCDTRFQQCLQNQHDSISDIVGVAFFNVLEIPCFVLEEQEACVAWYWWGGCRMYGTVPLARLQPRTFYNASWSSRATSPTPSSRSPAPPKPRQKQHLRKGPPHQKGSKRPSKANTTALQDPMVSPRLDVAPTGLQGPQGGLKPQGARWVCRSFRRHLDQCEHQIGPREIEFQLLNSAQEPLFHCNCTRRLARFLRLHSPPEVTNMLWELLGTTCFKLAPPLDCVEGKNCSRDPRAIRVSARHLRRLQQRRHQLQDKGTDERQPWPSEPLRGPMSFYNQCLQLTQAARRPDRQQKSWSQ
PG9 Ab binder = binders of HIV-1 gp120 antibody PG9, primary screen, biochemical, TR-FRET. HIV-1 gp120 / PG9 antibody interaction. TR-FRET gp120-PG9 antibody binding. inhibition, % at 6.7 µM. 0.43% of 360,000 active. AID 624416, 2012; in the data active = inhibition above about 8.5%
MsrA act = bovine MsrA enzyme activators, primary screen, biochemical, absorbance, HTS; Methionine sulfoxide reductase A (Bos taurus); purified bovine MsrA, absorbance read-out; activation, % at 10.6 µM; 0.3% of 360,000 active; in the data active = activation above about 7.5%;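 also: 0% = vehicle and 100% = reference activator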
MsrA inh = bovine MsrA enzyme inhibitors, primary screen, biochemical, absorbance, HTS | 0.75% of 360,000 active | inhibition, % at 15.5 µM | purified bovine MsrA, absorbance read-out | AID 651718, 2012; in the data active = inhibition above about 4.5%;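 also: 0% = vehicle wells with enzyme and 100% = reference inhibitor wells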
sPLA2 confirm = human group III sPLA2 inhibitors, confirmation, biochemical, QFRET, triplicate; shares compounds with sPLA2-III inh; recombinant hGIII-sPLA2, BODIPY PC-A2 QFRET fluorescence; inhibition, % at 12.2 µM; 34% of 2,000 active; AID 743280, 2014;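 active = mean inhibition across triplicates above the hit cutoff set in the earlier primary screen, cut at about 19% in these data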;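 also: 0% = enzyme with DMSO and 100% = DMSO wells lacking enzyme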
535nm interf = 535nm fluorescence optical interference, confirmation, artefact control for HGIII-sPLA2 inhibitor project, biochemical, QFRET; 8.5% of 2,000 active; shares compounds with sPLA2-III inh; inhibition, % at 12.2 µM; BODIPY FL product fluorescence interference;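 active = average inhibition above the solvent-only control mean plus 3 SD, cut at about 6% in these data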;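 also: 0% = DMSO with substrate plus product and 100% = DMSO with substrate alone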
Starred values were filed as active, the others as inactive; nt = no result given.

SMILES	rCAG RNA binder	sPLA2-III inh	PG9 Ab binder	MsrA act	MsrA inh	sPLA2 confirm	535nm interf
CC(=O)/C(=N\Nc1cccc(Cl)c1)Sc1nnc(-c2ccccc2)n1-c1ccccc1	3	20*	1	-1	1	7	-3
NC(=O)c1ccc[n+](Cc2ccccc2)c1	3	19*	-2	-5	0	1	-6
Cc1ccc(NC(=O)OCCCN2C(=O)CCC23CCC(C)CC3)cc1C (stereo not given)	-1	-10	nt	nt	nt	nt	nt
CN(C)c1ccc(NC(=O)Nc2nc(C(N)C3CCCCC3)cs2)cc1 (stereo not given)	33	20*	-9	-3	-1	23*	-7
C/C(=N\NC(=O)c1ccccc1F)c1ccc2c(c1)Nc1ccccc1S2	9	20*	-5	-7	0	45*	10*
Clc1ccc([C@H]2OC[C@@]3(CNCCc4c[nH]c5ccccc45)CS[C@H](c4ccc(Cl)cc4)N23)cc1	3	-4	nt	nt	nt	nt	nt
Cc1cccc(C)c1NC(=O)C1(C)CN(S(C)(=O)=O)CC(=O)N1CCc1c[nH]c2ccccc12 (stereo not given)	7	-44	-2	nt	-1	nt	nt
CC1(Cc2ccc(Cl)cc2)C(=O)Nc2ccc(S(=O)(=O)NC3CCCCC3)cc21 (stereo not given)	2	-21	0	-1	1	nt	nt
CCCC1CCC2(CCCN2CCOC(=O)Nc2ccccc2)CC1 (stereo not given)	nt	-19	nt	nt	nt	nt	nt
O=C(Nc1ccc(Cl)cc1C(=O)N1CCOCC1)c1ccco1	-1	20*	1	-4	0	2	-4
O=C1CCCC(O)=C1N=Nc1ccc(Cl)c(Cl)c1	4	2	-5	-2	4	nt	nt
CCOc1nc(NCCN2CCOCC2)nc(Nc2ccc([N+](=O)[O-])cc2)n1	5	-1	-3	-5	3	nt	nt
C/C(=N/Nc1ncc(Br)cn1)c1ccc(Br)cc1	22	-4	-1	-4	1	nt	nt
CCOc1ccc(NC(=S)c2ccncc2)cc1	-2	22*	-2	2	1	4	-8
Cc1nc(SCC(=O)N2CCOCC2)c2c(=O)n(C)c(=O)n(C)c2n1	-2	21*	-1	-6	1	11	-2
Cc1ccc(C2CCN(C(=S)NC(C)C)C2)cc1 (stereo not given)	-5	23*	-1	1	1	18	-7
OC[C@@H]1CN(Cc2ccncc2)C[C@H](n2cnc3c(NC4CCCC4)ncnc32)O1	1	21*	5	-8	1	0	-10
COc1ccc(CCNC(=O)c2cnn3c(C(F)F)cc(C)nc23)cc1OC	3	20*	3	-1	2	6	-11
OC(CCN1CCC2CCC(C2)C1)c1ccc(Br)cc1 (stereo not given)	-2	20*	0	-8	1	5	-17
CN(C)c1ccc(N=Nc2ccccc2C(=O)OCC(=O)NC2CCCC2)cc1	-4	20*	0	-2	0	24*	-11
COC(=O)[C@]12C[C@H](CC(=O)NCc3cccc(C(F)(F)F)c3)C(=O)N(Cc3ccc4c(c3)OCO4)C1=C[C@H](C(C)C)O[C@@H]2C1CC1	3	-8	nt	nt	nt	nt	nt
COc1cc([N+](=O)[O-])c(C(=O)N2CCOCC2)c([N+](=O)[O-])c1	-3	20*	3	-2	1	5	0
CN1C(C)(C)CC(O)(C(=O)O)CC1(C)C	0	8	0	-7	1	nt	nt
CCCCc1ccc(NC(=S)N2CCCC2)cc1	-2	20*	1	-5	-1	10	-9
C=CCN1C(=O)/C(=C2/Sc3ccccc3N2CC)SC1=S	3	-1	0	-1	-2	nt	nt
O=S1(=O)c2ccc(Br)cc2OC[C@@H](Cc2ccccc2)N1Cc1cn(CCC2OCCO2)nn1	2	-5	nt	nt	nt	nt	nt
COc1cccc(N(C)C(=O)[C@@H](C2CC2)[C@@H](O)c2ccc(Cl)cc2)c1	-4	-5	nt	nt	nt	nt	nt
